Several values for one entry are separate records, joined by “and”; a condition that tells them apart may be missing. Identical values can stand only once. Records with an inconclusive call do not appear. Some compounds were tested as several samples or in several runs, with calls that do not always agree. Activity calls are given as the source filed them. The call rests on the fitted dose curve; in most records, active means well fitted inhibition curve with a large enough effect in the repeat runs; inconclusive means weak or mixed curves; inactive means no such curve, though single readings can be large or run the other way.
Molecular target: Cytochrome P450 2C19 (Homo sapiens) (UniProt P33261)
Sequence (P33261 whole entry, looked up): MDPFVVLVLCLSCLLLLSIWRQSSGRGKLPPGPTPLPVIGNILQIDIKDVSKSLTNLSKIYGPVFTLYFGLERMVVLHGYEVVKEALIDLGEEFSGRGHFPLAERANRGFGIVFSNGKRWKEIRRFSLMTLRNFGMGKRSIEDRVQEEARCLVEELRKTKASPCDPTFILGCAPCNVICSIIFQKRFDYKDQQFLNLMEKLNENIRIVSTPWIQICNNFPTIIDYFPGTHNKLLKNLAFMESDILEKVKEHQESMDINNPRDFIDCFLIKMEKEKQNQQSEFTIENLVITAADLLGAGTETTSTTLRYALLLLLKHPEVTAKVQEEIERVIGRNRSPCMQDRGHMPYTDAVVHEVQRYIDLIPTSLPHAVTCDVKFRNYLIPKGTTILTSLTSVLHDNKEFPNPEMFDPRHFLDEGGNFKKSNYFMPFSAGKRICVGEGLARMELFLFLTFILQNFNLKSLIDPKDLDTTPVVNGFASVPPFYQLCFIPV
Test: Cytochrome P450 Family 2 Subfamily C Member 19 (CYP2C19) small molecule antagonists: luciferase reporter qHTS assay (AID 1671197); further: nearly all actives have a fitted effect of over 65% in size
Conditions: P450-Glo CYP2C19 enzyme, luciferin luminescence, 1 h; series mostly up to 115 µM
How it was run: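 Quantitative high-throughput screen of the Tox21 library using CYP2C19 with proluciferin substrate. Reaction: NADPH regeneration, 37C, 1 h, after 10 min compound preincubation at room temperature. Readout: luminescence.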
Potency means the concentration at half of the fitted maximal effect.

Structure (SMILES)	Potency
[N-]=[N+]=[N-]	24.4 µM (active) and 50.2 µM (active)
CCOP(=S)(OCC)Oc1cnc2ccccc2n1	inactive and 448 nM (active)
CC(C)(C)OOC(C)(C)C	inactive
CC(C)C1(C)N=C(c2nc3ccccc3cc2C(=O)O)NC1=O (stereo unspecified)	inactive
CCCCOC(=O)c1ccccc1C(=O)OCCCC	5.64 µM (active) and 3.99 µM (active)
CC(C)(C)C(O)(CCc1ccc(Cl)cc1)Cn1cncn1 (stereo unspecified)	640 nM (active) and 448 nM (active)
O=C(NC(=O)c1c(F)cccc1F)Nc1cc(Cl)c(OC(F)(F)C(F)C(F)(F)F)cc1Cl (stereo unspecified)	10 µM (active) and 34.7 µM (active)
CC(C)=C[C@@H]1[C@@H](C(=O)OCc2coc(Cc3ccccc3)c2)C1(C)C	10 µM (active) and 4.36 µM (active)
CCC12COCN1COC2	35.6 µM (active)
CC(C)OC(=O)Nc1cccc(Cl)c1	24.8 µM (active) and 31.7 µM (active)
O=c1[nH]c(=O)[nH]c(=O)[nH]1	inactive
CCc1cccc(C)c1N(C(=O)CCl)C(C)COC (stereo unspecified)	6.69 µM (active) and 6.33 µM (active)
CCCN(CCC)c1c([N+](=O)[O-])cc(C(F)(F)F)cc1[N+](=O)[O-]	39.8 µM (active) and 35.6 µM (active)
CCN(CC)CCO	inactive
CCC[CH2][Sn]([Cl])([Cl])[Cl]	40.6 µM (active) and inactive
C#CC(C)(C)NC(=O)c1cc(Cl)cc(Cl)c1	8.04 µM (active) and 39.9 µM (active)
Nc1ccc(Br)cc1	50.2 µM (active) and 39.9 µM (active)
[O-][Cl+2]([O-])O	inactive

Structure (SMILES)	Potency
Cc1ccc(N)cc1Cl	7.18 µM (active) and 11.2 µM (active)
C1CN2CCN1CC2	inactive
Cc1cc(-c2cc(C)c(N)c(C)c2)cc(C)c1N	10.1 µM (active) and 8.78 µM (active)
NCC(O)c1ccc(O)cc1 (stereo unspecified)	inactive
CNC(=O)Oc1ccccc1OC(C)C	inactive
COC(=O)c1ccccc1C(=O)OC	71.4 µM (active)
COC(=O)NC(=S)Nc1ccccc1NC(=S)NC(=O)OC	63.3 µM (active) and 22.4 µM (active)
CC(C#N)CCC#N (stereo unspecified)	inactive
Nc1ccc(Oc2ccc(N)cc2)cc1	18.1 µM (active) and 20 µM (active)
CCCCCOC(=O)c1ccccc1C(=O)OCCCCC	11.2 µM (active) and 7.96 µM (active)
O=Cc1cccc(Oc2ccccc2)c1	16 µM (active) and 71 µM (active)
CCCCCCCCCl	inactive
O=c1ccc(=O)[nH][nH]1	inactive
CCOP(OCC)OCC	inactive
C1CC2OC2CC1C1CO1 (stereo unspecified)	69.7 µM (active)
ClCCBr	79.4 µM (active) and inactive
c1ccc(-c2ccccc2)cc1	inactive
O=[N+]([O-])c1ccc([As](=O)(O)O)cc1	inactive
